In PMC7862700, “An all-to-all approach to the identification of sequence-specific readers for epigenetic DNA modifications on cytosine” one finds binding signal data, which are given here for one sequence.

Common to all, as to assay: DAPPL (digital affinity profiling via proximity ligation, sequencing); 10 mM Tris-HCl pH 7.5, 50 mM NaCl, 1 mM DTT, 4% glycerol, room temperature, 30 min; GST-TFs on glutathione beads, 16-mer random dsDNA library, 0.1% formaldehyde crosslink after washing; high values mean tight binding
One experiment has as its target T1, FEV (Homo sapiens, UniProt Q99581 1-238).
T1 sequence: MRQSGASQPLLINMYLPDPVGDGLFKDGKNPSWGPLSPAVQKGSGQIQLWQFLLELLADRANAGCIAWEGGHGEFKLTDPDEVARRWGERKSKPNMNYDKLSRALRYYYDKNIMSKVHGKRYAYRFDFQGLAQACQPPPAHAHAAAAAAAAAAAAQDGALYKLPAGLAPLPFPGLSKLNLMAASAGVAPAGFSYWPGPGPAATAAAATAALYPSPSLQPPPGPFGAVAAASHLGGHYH
The following applies: protein: recombinant; tags: N-terminal GST; dsDNA, one strand shown. Put shortly:
(§1)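 Human transcription factors carrying a GST fusion were produced in yeast, bound to glutathione beads, tagged with DNA barcodes and pooled together with a tag-only sample. Each pool was held with 200 nmole of a random double-stranded 16-mer DNA library in Tris/NaCl/DTT/glycerol buffer for 30 min at room temperature, then washed, crosslinked in 0.1% formaldehyde, proximity-ligated with BsaI/T4 ligase (1 h, 37 °C), PCR-amplified and sequenced on an Illumina NextSeq500. Binding signal is the read frequency of each hexamer for a given factor divided by its frequency in the tag-only sample.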

The target in the next experiment is ETV5 (Homo sapiens, UniProt P41161 1-510). Particulars: protein: recombinant; tags: N-terminal GST; dsDNA, one strand shown. In outline: as §1
In the next experiment the target is HSF1 (Homo sapiens, UniProt Q00613 1-529). The following applies: protein: recombinant; tags: N-terminal GST; chain copies: 3; dsDNA, one strand shown. Put shortly: as §1
Another experiment deals with T2, SPIC (Homo sapiens, UniProt Q8N5J4 1-248).
T2 sequence: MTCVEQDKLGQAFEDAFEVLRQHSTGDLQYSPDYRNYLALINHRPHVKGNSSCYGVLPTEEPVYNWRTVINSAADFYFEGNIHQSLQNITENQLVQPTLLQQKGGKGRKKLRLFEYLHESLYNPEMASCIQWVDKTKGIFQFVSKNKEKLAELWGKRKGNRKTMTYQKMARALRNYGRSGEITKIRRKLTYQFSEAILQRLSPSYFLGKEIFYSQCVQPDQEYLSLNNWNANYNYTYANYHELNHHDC
The following applies: protein: recombinant; tags: N-terminal GST; dsDNA, one strand shown. Put shortly: as §1

Another experiment concerns the target ELF4 (Homo sapiens, UniProt Q99607 1-663). Particulars: protein: recombinant; tags: N-terminal GST; dsDNA, one strand shown. Put shortly: as §1
The target of another experiment is T3, ELK4 (Homo sapiens, UniProt P28324-2 1-405).
T3 sequence: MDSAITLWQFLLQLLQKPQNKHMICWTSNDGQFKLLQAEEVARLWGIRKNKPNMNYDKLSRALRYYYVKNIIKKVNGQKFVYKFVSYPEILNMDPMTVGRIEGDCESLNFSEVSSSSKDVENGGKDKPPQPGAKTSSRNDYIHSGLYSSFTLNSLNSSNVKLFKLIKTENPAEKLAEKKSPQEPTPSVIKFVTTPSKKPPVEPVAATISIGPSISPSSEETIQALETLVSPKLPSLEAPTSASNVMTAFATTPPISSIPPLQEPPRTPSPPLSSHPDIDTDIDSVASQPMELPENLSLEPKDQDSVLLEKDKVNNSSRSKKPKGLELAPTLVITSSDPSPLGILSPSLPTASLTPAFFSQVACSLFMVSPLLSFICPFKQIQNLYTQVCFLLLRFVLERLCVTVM
Particulars: protein: recombinant; tags: N-terminal GST; dsDNA, one strand shown. Put shortly:
as §1

The target of the next experiment is T4, ETV2 (Homo sapiens, UniProt O00321 1-342).
T4 sequence: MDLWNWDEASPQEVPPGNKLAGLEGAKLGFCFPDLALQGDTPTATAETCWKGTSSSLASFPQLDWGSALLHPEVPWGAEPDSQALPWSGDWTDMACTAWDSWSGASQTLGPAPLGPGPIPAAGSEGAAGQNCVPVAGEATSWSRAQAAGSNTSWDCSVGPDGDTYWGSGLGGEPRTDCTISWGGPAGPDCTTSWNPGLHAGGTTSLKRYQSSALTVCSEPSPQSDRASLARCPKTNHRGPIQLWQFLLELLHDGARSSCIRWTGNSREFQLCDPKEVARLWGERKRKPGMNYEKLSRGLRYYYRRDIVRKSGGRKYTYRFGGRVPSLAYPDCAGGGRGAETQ
The following applies: protein: recombinant; tags: N-terminal GST; dsDNA, one strand shown. Put shortly:
as §1

A further experiment addresses T5, ELF3 (Homo sapiens, UniProt P78545 1-371).
T5 sequence: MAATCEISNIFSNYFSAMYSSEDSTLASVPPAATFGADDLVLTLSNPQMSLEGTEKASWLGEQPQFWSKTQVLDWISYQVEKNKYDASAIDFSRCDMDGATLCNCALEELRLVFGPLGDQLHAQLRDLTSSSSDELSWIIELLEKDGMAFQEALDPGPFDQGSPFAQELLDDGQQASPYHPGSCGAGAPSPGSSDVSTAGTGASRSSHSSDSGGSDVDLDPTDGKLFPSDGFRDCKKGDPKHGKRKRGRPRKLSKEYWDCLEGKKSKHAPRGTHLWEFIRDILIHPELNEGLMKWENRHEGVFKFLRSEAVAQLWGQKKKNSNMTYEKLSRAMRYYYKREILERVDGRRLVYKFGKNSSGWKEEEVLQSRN
Particulars: protein: recombinant; tags: N-terminal GST; dsDNA, one strand shown. Put shortly:
as §1

In a further experiment the target is CRX (Homo sapiens, UniProt O43186 1-299). Particulars: protein: recombinant; tags: N-terminal GST; dsDNA, one strand shown. Put shortly:
as §1

The next experiment has as its target ETV1 (Homo sapiens, UniProt P50549 1-477). The following applies: protein: recombinant; tags: N-terminal GST; dsDNA, one strand shown. Put shortly:
as §1

A further experiment deals with T6, ERF (Homo sapiens, UniProt P50548 1-548).
T6 sequence: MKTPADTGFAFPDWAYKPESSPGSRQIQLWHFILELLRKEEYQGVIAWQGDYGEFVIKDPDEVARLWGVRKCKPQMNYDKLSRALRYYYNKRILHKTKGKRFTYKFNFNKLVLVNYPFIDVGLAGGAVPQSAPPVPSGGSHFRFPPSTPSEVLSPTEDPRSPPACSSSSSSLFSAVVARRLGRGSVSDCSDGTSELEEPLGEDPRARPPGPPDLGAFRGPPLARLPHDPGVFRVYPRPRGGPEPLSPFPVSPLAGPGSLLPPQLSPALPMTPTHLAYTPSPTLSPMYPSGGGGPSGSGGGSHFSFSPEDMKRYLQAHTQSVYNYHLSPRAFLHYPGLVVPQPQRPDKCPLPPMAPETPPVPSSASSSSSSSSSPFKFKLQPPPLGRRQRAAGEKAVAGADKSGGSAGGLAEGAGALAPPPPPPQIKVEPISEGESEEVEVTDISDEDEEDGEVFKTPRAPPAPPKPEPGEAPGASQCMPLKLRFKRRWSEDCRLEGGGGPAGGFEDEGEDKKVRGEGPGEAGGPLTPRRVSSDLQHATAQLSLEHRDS
The following applies: protein: recombinant; tags: N-terminal GST; dsDNA, one strand shown. Put shortly:
as §1

A further experiment deals with T7, ETV3L (Homo sapiens, UniProt Q6ZN32 1-361).
T7 sequence: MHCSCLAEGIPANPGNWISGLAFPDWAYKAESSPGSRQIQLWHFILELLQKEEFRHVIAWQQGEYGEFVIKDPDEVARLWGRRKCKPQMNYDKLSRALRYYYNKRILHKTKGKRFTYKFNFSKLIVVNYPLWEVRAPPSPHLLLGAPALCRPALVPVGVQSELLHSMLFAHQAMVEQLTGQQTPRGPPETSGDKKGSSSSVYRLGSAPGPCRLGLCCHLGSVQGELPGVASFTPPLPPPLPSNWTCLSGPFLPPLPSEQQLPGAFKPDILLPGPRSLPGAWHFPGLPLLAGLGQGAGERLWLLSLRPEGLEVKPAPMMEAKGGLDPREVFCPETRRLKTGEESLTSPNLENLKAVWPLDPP
Particulars: protein: recombinant; tags: N-terminal GST; dsDNA, one strand shown. Put shortly: as §1

The target in the next experiment is T8, ETS2 (Homo sapiens, UniProt P15036 1-469).
T8 sequence: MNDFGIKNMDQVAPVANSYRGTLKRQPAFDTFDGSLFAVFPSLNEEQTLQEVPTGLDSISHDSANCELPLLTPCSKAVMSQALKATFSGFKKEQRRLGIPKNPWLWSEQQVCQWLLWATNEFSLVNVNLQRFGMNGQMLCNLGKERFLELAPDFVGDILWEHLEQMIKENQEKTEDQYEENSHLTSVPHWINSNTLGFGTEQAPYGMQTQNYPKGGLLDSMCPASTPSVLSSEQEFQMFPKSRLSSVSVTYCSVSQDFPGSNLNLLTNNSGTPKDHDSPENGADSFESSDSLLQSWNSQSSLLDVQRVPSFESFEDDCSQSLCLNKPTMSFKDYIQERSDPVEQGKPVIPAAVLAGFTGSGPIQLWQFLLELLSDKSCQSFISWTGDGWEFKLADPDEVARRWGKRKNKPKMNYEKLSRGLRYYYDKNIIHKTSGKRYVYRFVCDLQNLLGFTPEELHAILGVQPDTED
The following applies: protein: recombinant; tags: N-terminal GST; dsDNA, one strand shown. Put shortly:
as §1

Another experiment has as its target T9, SPDEF (Homo sapiens, UniProt O95238 1-335).
T9 sequence: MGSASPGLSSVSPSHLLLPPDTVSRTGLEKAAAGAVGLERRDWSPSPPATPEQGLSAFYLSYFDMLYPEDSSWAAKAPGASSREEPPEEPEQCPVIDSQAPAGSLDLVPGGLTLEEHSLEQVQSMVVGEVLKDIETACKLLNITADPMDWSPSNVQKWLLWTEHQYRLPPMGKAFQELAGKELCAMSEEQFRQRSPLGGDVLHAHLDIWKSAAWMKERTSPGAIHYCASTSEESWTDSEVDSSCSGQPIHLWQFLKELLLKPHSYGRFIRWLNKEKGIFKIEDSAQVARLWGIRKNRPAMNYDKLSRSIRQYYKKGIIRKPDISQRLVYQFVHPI
Particulars: protein: recombinant; tags: N-terminal GST; dsDNA, one strand shown. In outline: as §1

Another experiment has as its target T10, ETV7 (Homo sapiens, UniProt Q9Y603 1-341).
T10 sequence: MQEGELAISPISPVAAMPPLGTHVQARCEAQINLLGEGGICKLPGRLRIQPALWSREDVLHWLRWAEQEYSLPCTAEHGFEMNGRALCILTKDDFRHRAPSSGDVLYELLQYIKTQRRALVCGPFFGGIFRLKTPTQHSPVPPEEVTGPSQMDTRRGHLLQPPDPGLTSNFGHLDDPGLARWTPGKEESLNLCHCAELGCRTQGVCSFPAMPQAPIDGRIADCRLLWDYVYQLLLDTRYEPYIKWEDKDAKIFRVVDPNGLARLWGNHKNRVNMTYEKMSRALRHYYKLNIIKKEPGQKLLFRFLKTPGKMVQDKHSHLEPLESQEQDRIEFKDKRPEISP
The following applies: protein: recombinant; tags: N-terminal GST; dsDNA, one strand shown. Put shortly: as §1

Another experiment addresses T11, ELF5 (Homo sapiens, UniProt Q9UKW6-2 1-255).
T11 sequence: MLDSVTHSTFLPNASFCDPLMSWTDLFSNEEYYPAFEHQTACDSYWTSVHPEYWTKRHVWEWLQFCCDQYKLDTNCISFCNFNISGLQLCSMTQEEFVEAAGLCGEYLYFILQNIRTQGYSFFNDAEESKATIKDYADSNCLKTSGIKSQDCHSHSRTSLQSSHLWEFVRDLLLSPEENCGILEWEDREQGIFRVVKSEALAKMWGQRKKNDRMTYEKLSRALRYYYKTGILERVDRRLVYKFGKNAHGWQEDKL
The following applies: protein: recombinant; tags: N-terminal GST; dsDNA, one strand shown. Put shortly: as §1

A further experiment addresses T12, ETV3 (Homo sapiens, UniProt P41162-2 1-143).
T12 sequence: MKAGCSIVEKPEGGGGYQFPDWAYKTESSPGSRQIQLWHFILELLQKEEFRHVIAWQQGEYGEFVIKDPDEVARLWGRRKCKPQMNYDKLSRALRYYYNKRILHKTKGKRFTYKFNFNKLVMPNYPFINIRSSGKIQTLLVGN
The following applies: protein: recombinant; tags: N-terminal GST; dsDNA, one strand shown. In outline:
as §1

Another experiment deals with ETV6 (Homo sapiens, UniProt P41212 1-452). Particulars: protein: recombinant; tags: N-terminal GST; dsDNA, one strand shown. In outline: as §1
Sequence of ETV6 (P41212 whole entry): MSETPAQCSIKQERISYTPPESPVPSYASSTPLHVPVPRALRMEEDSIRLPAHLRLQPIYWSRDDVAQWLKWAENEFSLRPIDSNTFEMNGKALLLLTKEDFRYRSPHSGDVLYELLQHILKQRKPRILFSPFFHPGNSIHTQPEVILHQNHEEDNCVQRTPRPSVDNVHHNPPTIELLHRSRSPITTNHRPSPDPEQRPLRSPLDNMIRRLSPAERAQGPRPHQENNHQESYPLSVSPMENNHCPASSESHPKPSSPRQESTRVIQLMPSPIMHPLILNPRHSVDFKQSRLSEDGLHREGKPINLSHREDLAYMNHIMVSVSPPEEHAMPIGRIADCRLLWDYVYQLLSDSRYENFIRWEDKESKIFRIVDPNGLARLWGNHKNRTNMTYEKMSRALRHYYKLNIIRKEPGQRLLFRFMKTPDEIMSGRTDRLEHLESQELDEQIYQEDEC

Sequence of ETV1 (P50549 whole entry): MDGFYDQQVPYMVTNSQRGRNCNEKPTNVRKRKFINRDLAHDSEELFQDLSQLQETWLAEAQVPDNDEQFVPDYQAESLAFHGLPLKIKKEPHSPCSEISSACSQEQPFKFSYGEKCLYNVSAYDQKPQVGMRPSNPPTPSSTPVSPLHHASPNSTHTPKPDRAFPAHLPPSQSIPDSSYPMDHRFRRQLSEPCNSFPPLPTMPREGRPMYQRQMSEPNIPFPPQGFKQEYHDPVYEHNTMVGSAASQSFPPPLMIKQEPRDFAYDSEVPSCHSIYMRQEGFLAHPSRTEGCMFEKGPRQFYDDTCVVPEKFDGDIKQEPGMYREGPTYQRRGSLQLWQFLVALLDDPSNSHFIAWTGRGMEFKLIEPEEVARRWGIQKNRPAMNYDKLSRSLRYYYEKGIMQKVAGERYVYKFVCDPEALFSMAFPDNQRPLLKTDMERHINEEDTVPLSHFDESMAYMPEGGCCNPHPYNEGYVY
Sequence of HSF1 (Q00613 whole entry): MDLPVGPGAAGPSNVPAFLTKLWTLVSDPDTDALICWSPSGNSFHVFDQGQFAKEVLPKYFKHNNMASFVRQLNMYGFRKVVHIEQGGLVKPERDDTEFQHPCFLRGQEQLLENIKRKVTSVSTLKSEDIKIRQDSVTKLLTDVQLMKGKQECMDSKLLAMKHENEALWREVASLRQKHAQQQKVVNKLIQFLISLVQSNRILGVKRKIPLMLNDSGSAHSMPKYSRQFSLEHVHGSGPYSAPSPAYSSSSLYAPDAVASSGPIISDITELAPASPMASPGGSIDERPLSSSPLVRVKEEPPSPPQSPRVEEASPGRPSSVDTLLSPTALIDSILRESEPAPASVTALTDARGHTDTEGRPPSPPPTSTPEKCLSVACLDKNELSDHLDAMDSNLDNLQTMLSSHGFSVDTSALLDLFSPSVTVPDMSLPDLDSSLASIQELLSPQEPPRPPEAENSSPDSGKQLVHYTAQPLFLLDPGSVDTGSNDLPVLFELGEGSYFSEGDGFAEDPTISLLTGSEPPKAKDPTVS
Sequence of ELF4 (Q99607 whole entry): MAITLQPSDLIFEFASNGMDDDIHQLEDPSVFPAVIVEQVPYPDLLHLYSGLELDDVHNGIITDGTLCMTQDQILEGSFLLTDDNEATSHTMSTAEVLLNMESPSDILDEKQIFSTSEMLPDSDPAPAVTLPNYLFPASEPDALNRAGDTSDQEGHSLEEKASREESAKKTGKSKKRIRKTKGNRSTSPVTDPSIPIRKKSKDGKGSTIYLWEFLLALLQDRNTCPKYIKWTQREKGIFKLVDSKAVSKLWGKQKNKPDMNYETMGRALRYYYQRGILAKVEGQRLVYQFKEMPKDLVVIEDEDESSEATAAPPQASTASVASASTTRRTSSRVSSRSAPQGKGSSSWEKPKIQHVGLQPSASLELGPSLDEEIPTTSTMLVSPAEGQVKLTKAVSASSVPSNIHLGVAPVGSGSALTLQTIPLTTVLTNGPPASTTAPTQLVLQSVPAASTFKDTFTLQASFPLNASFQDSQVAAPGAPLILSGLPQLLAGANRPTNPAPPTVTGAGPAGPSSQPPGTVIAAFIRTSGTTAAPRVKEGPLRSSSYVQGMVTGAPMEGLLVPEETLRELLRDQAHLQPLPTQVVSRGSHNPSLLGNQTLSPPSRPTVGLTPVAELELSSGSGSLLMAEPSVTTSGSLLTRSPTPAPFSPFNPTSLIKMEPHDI
Sequence of CRX (O43186 whole entry): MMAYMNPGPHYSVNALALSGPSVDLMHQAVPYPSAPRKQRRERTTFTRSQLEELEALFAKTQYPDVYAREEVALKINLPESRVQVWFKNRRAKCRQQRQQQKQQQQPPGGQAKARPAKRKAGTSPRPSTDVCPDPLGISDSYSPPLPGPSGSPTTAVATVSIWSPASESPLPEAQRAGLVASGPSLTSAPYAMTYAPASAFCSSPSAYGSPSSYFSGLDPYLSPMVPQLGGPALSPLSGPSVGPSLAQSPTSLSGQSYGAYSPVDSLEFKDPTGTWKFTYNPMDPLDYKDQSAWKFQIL
Sequence of ETV5 (P41161 whole entry): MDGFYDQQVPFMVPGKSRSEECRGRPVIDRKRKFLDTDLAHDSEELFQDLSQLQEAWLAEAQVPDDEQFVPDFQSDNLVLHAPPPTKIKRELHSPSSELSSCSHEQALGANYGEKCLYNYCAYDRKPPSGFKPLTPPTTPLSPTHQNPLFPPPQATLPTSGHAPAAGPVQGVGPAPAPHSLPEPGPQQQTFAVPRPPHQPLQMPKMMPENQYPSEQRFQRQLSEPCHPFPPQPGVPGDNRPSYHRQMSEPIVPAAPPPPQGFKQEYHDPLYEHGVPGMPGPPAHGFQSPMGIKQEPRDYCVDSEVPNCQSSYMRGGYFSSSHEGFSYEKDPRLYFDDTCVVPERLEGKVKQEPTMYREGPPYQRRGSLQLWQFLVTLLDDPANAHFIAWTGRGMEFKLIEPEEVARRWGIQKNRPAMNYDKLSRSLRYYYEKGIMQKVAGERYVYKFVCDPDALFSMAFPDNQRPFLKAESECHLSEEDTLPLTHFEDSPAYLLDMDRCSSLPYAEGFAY

With GCCTAA, the binding signal in the experiment with FEV was 1.21 fold enrichment (6-mer frequency, TF over GST control); in the experiment with ETV5 it was 1.19 fold enrichment (6-mer frequency, TF over GST control); in the experiment with HSF1, 1.38 fold enrichment (6-mer frequency, TF over GST control); with SPIC it was 1.35 fold enrichment (6-mer frequency, TF over GST control); with ELF4, 1.25 fold enrichment (6-mer frequency, TF over GST control); with ELK4, 1.25 fold enrichment (6-mer frequency, TF over GST control). Also, the binding signal was 1.19 fold enrichment (6-mer frequency, TF over GST control) with ETV2; 1.35 fold enrichment (6-mer frequency, TF over GST control) in the experiment with ELF3; 1.84 fold enrichment (6-mer frequency, TF over GST control) with CRX; 1.22 fold enrichment (6-mer frequency, TF over GST control) in the experiment with ETV1; 1.22 fold enrichment (6-mer frequency, TF over GST control) in the experiment with ERF; 1.22 fold enrichment (6-mer frequency, TF over GST control) with ETV3L. Moreover, the binding signal in the experiment with ETS2 is 1.31 fold enrichment (6-mer frequency, TF over GST control); in the experiment with SPDEF, 1.11 fold enrichment (6-mer frequency, TF over GST control); with ETV7, 1.19 fold enrichment (6-mer frequency, TF over GST control); with ELF5, 1.18 fold enrichment (6-mer frequency, TF over GST control); with ETV3 it was 1.21 fold enrichment (6-mer frequency, TF over GST control); with ETV6 it was 1.13 fold enrichment (6-mer frequency, TF over GST control).
